Among all 350,000 compounds or so, about 6,000 (1.7%) were called active. About 5% were inconclusive and are not listed. Many of the other results were omitted from the sample, so actives are more common in it than they were. Values without a mark were called inactive. Rule as the data show it: active = CPE inhibition above about 20% (passing the limit was not always enough); inconclusive = no clear call, values can overlap the other calls; tested in BHK-21 cells.
Experiment: protection of cells from dengue 2 killing – plate reader, single concentration, primary screen (AID 651640);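 also: 0% = median of neutral control wells and 100% = median of positive control wells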
Conditions: DENV2-infected cells, cytopathic effect rescue, at 9.99 µM, active compounds read high

Row | Compound | CPE inhibition
1 | O=C(Cc1ccncc1)N[C@H]1CC[C@H](CCn2cc(-c3ccccc3F)nn2)O[C@@H]1CO | -5%
2 | O=C1NC[C@@H](c2ccccc2)OC(=O)[C@H](Cc2ccc(F)cc2)CC/C=C/C[C@H]1CC(=O)N(CCO)Cc1ccccc1 | -5.29%
3 | CCOC(=O)C1(Cc2ccccc2C)CCCN(C(=O)CN2C(=O)CSC2=O)C1 (configuration not stated) | 1.33%
4 | C/C=C/c1ccc([C@@H]2[C@@H](CO)N(C(C)=O)[C@H]2CN(C)C(=O)CN(C)C)cc1 | 8.38%
5 | COc1ccccc1C(=O)Nc1ccc2c(c1)OC[C@@H](C)NC[C@H](C)[C@@H](OC)CN(C)C2=O | -3.53%
6 | CC(C)NC(=O)N(C)C[C@H]1Oc2ncc(-c3ccccc3F)cc2C(=O)N([C@@H](C)CO)C[C@@H]1C | -8.68%
7 | C[C@@H]1CCCCO[C@@H](CN(C)S(=O)(=O)c2cn(C)cn2)[C@@H](C)CN([C@@H](C)CO)C(=O)c2cc(NC(=O)NC3CCCCC3)ccc2O1 | 7.41%
8 | Cc1ccccc1-c1ccc2c(c1)O[C@@H](CN(C)Cc1ccc(C(=O)O)cc1)[C@H](C)CN([C@H](C)CO)S2(=O)=O | 0.324%
9 | O=C(C[C@H]1C[C@H](C(=O)N2CCOCC2)[C@@]2(CCC3CCCC3)c3[nH]c4ccc(Cl)cc4c3CCN2C1=O)NCc1ccco1 | 88.4% (active)
10 | COc1cccc(CNC(=O)C[C@H]2CC[C@@H](NC(C)=O)[C@@H](CO)O2)c1 | -0.331%
11 | C[C@@H]1CCCCO[C@H](CN(C)S(=O)(=O)c2ccc(Cl)cc2)[C@H](C)CN([C@@H](C)CO)C(=O)c2cc(NS(=O)(=O)c3cccs3)ccc2O1 | 63.8% (active)
12 | COC(=O)[C@@]1(CCS(=O)(=O)c2ccccc2)N=C(c2ccc(OCCCO)cc2)O[C@H]1c1ccccc1N=[N+]=[N-] | -1.34%
13 | COc1ccc2c3c([nH]c2c1)[C@H](CO)N(C(=O)Nc1ccc(F)cc1)CC31CCN(C(=O)Nc2c(C)noc2C)CC1 | -3.75%
14 | CCOC(=O)[C@]12CCC=C1N(Cc1ccccc1)C(=O)[C@H](CC(=O)N1CCCC1)C2 | 29.8% (active)
15 | C[C@@H](NC(=O)C[C@H]1CC[C@H]2[C@@H](COC[C@@H](O)CN2C(=O)Nc2ccccc2)O1)c1ccccc1 | -9.46%
16 | O=C(C1CCCC1)N1[C@H](CO)[C@@H](c2ccccc2)C12CN(CCC(F)(F)F)C2 | -3.05%
17 | CN(C)CC(=O)N1[C@@H](CO)[C@H](c2ccccc2)C12CN(C(=O)c1cccc(F)c1)C2 | 49.2% (active)
18 | CCCNC(=O)N1[C@@H]2CN(C)c3ccccc3[C@@H]2[C@@H]1CO | -0.141%
19 | CC(C)(C)OC(=O)C[C@@H]1C/C=C\C[C@H](CC(=O)N[C@@H](CO)Cc2ccccc2)C(=O)N[C@H](Cc2ccccc2)COC1=O | 21.2% (active)
20 | C[C@H]1CN([C@@H](C)CO)C(=O)c2cccc(NC(=O)CCCCCC(=O)Nc3ccccc3N)c2O[C@@H]1CN(C)CC1CCCCC1 | 1.77%
21 | COc1ccccc1NC(=O)N[C@H]1CC[C@H](CCn2cc(-c3cccnc3)nn2)O[C@@H]1CO | 7.27%

Row | Compound | CPE inhibition
22 | CSc1ccc(Oc2cccc3c2S(=O)(=O)N([C@H](C)c2ccccc2)C[C@@H](COCc2ccccc2)O3)cc1C | 12%
23 | N#C[C@H]1[C@@H](c2ccccc2C2=CCCC2)[C@H](CO)N1C(=O)c1cccc(F)c1 | 19.5%
24 | O=C([C@@H]1[C@@H](CO)[C@@H]2Cn3c(ccc(C4=CCCCC4)c3=O)[C@H]1N2Cc1nccs1)N1CCCCC1 | -3.86%
25 | O=C(CN1CCc2cc3c(cc2C1)OCCCO3)Nc1ccccc1 | 28.1% (active)
26 | CS(=O)(=O)N1CC2(C1)[C@H](c1ccccc1)[C@@H](CO)N2C(=O)c1ccccc1 | 0.143%
27 | Cc1noc(C)c1NC(=O)N(C)C[C@@H]1OCCCC[C@H](C)Oc2ccc(NC(=O)c3ccccc3)cc2C(=O)N([C@@H](C)CO)C[C@@H]1C | 16.5%
28 | Cc1ccc(S(=O)(=O)N(CCc2ccccc2)c2ccc3c(c2)C2CC3CCN2C(=O)OCc2ccccc2)cc1 (configuration not stated) | -3.72%
29 | OC[C@H]1[C@H](c2ccc(-c3ccccc3F)cc2)[C@H]2CN(Cc3cncnc3)CCCCN21 | 45.6% (active)
30 | COc1ccc(S(=O)(=O)N2C[C@H]3CON(C)[C@H]3C[C@H]2c2cccc(Br)c2)cc1 | -6.66%
31 | Cc1ccccc1S(=O)(=O)N1CC(=O)N2[C@H](CO)[C@H](c3ccc(C#CC4CC4)cc3)[C@@H]2C1 | 5.14%
32 | CCCC#Cc1cnc2c(c1)C(=O)N([C@H](C)CO)C[C@@H](C)[C@@H](CN(C)C(=O)C1CCOCC1)O2 | -8.59%
33 | COc1cccc(-c2ccc3c(c2)O[C@H](CN(C)C(=O)c2ccccc2F)[C@@H](C)CN([C@@H](C)CO)S3(=O)=O)c1 | -3.52%
34 | C[C@H]1CCCCO[C@@H](CN(C)S(=O)(=O)c2cccs2)[C@@H](C)CN([C@@H](C)CO)C(=O)c2cc(NS(=O)(=O)c3ccc(Cl)cc3)ccc2O1 | -0.143%
35 | COC(=O)[C@]12C[C@H](CC(=O)NCc3ccc(C)o3)C(=O)N(CCC3=CCCCC3)C1=C[C@H](C(C)(C)C)O[C@@H]2C | 13.9%
36 | COc1ccc(CN(C)C[C@H]2Oc3ccc(NC(=O)CCN4CCOCC4)cc3C(=O)N([C@@H](C)CO)C[C@H]2C)cc1 | 8.91%
37 | COCCNC(=O)[C@H]1[C@H](CO)[C@H]2Cn3c(ccc(-c4ccccc4F)c3=O)[C@H]2N1C(=O)C1CCC1 | -1.96%
38 | CC(C)NC(=O)N1CCCCN2[C@H](CO)[C@@H](c3ccc(Br)cc3)[C@H]2C1 | -4.94%
39 | COC(=O)CCCCCN1C(=O)NC(c2ccc(-c3ccccc3)cc2)C(C(=O)OCc2ccccc2)=C1C (configuration not stated) | -1.13%
40 | Cc1ccc(-n2nc3c(c2NC(=O)CCC2CCCCC2)CS(=O)C3)cc1 (configuration not stated) | -3.75%
41 | COc1ccccc1-c1ccc([C@@H]2[C@@H](CO)N3CCCCN(C(=O)c4ccncc4)C[C@@H]23)cc1 | -5.15%
42 | COCCNC(=O)C[C@H]1CC[C@@H]2[C@H](COc3ccc(NC(=O)Nc4cccc(F)c4)cc3C(=O)N2C)O1 | -0.175%

Source: PubChem BioAssay AID651640 (Broad Institute, 2012)
